# Results as given in PubChem BioAssay (EPA / NIEHS).
# Records with an inconclusive call do not appear. Activity calls are given as the source filed them. The calls were made as follows, unless noted: active = hit-call score of the fitted dose curve at least 0.9, where 1 is the maximum; inactive = score below 0.9.
# Experiments:
# [1] = ACEA_ER_80hr: ACEA Biosciences xCELLigence Real-Time Cell Analysis on Estrogen Receptor Agonism for Proliferation (AID 2282667; active = hit-call score of the fitted dose curve at least 0.9, where 1 is the maximum); conditions: T47D proliferation, impedance (xCELLigence), 80 h
# In short: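 Impedance readout (RT-CES) of T47D proliferation at 80 h post-dose; gain of signal vs DMSO baseline. Compounds: 8 conc, 1:4 serial, top 100 uM final, ≤0.5% DMSO; biological duplicate.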
# [2] = ATG_CRE_CIS: Attagene CIS-FACTORIAL HepG2 Assay for human cAMP Responsive Element (CRE) binding protein 3 (AID 2282926); conditions: HepG2 CRE cis-reporter, Attagene multiplexed mRNA; actives raise or lower the signal
# In short: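 Endogenous CRE-binding activity in HepG2 is reported through a cis-regulated transfected reporter. Following a day of exposure, mRNA levels are determined by reverse transcription PCR and fluorescent fragment analysis; fits run in both directions versus DMSO.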
# [3] = target: CCAAT/enhancer-binding protein beta (Homo sapiens) (UniProt P17676); experiment: ATG_C_EBP_CIS: Attagene CIS-FACTORIAL HepG2 Assay for human CCAAT/Enhancer Binding Protein (C/EBP) beta (AID 2282927); conditions: HepG2 Attagene cis-factorial transcription factor reporter; actives raise or lower the signal
# In short: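 RT-PCR/capillary electrophoresis fluorescence of reporter mRNA, 24 h post-dose, in HepG2 cells carrying transfected cis-promoter reporter units. Bidirectional curve fitting against DMSO baseline captures gain or loss of signal.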
# [4] = ATG_CMV_CIS: Attagene CIS-FACTORIAL HepG2 Assay for human CMV (Internal Marker) (AID 2282928); conditions: HepG2 CMV promoter reporter, transcription factor profiling; actives raise or lower the signal;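 also: endpoint acts as a background internal control marker rather than a target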
# In short: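 Cell system: HepG2, transiently transfected multiple reporter units under cis promoters. Exposure: 24 h. Detection: RT-PCR, FAM labeling, HpaI digestion, capillary electrophoresis. Analysis: bidirectional, DMSO baseline.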
# [5] = ATG_DR4_LXR_CIS: Attagene CIS-FACTORIAL HepG2 Assay for human Liver X Receptor (LXR), DR4 submotif (AID 2282929); conditions: HepG2 Attagene DR4 cis-reporter, mRNA transcription; actives raise or lower the signal
# In short: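 Endogenous factor activity at a DR4 cis-element is read as reporter mRNA in transiently transfected HepG2 cells. Exposure lasts 24 h; transcripts are amplified, fluorescently labelled and sized by capillary electrophoresis, with DMSO as baseline.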
# [6] = target: Aryl hydrocarbon receptor (Homo sapiens) (UniProt P35869); experiment: ATG_Ahr_CIS: Attagene CIS-FACTORIAL HepG2 Assay for human Aryl Hydrocarbon Receptor (Ahr) (AID 2282930); conditions: HepG2 AhR cis-factorial reporter transcription; actives raise or lower the signal
# In short: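 HepG2 cells transiently transfected with cis-element-driven multiplexed reporter transcription units; endogenous transcription factor activity measured as reporter mRNA 24 h after dosing. RT-PCR, 6-FAM labelling, HpaI digestion, capillary electrophoresis; bidirectional fitting versus DMSO baseline.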
# [7] = ATG_AP_1_CIS: Attagene CIS-FACTORIAL HepG2 Assay for human Activator Protein 1 (AP-1) (AID 2282931); conditions: HepG2 Attagene cis-factorial AP-1 reporter mRNA; actives raise or lower the signal
# In short: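 Fluorescence of labelled PCR fragments separated by capillary electrophoresis gives reporter mRNA levels. HepG2 with transfected cis-regulated reporter units, 24 h exposure; DMSO serves as baseline for bidirectional curve fits.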
# [8] = ATG_AP_2_CIS: Attagene CIS-FACTORIAL HepG2 Assay for human Activator Protein 2 (AP-2) (AID 2282932); conditions: HepG2 AP-2 cis-reporter, Attagene transcription factor profiling; actives raise or lower the signal
# In short: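 Bidirectional curve fitting against DMSO was applied to reporter mRNA signals from HepG2 cells 24 h after dosing. Cis-promoter reporter units, transiently transfected, were read by RT-PCR plus capillary electrophoresis.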
# [9] = ATG_BRE_CIS: Attagene CIS-FACTORIAL HepG2 Assay for human Bone Morphogenetic Protein (BMP) Response Element (BRE) (AID 2282933); conditions: HepG2 BMP response element reporter, Attagene transcription factor profiling; actives raise or lower the signal
# In short: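 Endogenous transcription factor activity at a BMP response element was monitored in transfected HepG2 cells 24 h after dosing. Fluorescent RT-PCR products were resolved by capillary electrophoresis, and activity was fitted in both directions versus DMSO.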
# [10] = target: Retinoic acid receptor alpha (Homo sapiens) (UniProt P10276); experiment: ATG_DR5_RAR_CIS: Attagene CIS-FACTORIAL HepG2 Assay for human Retinoic Acid Receptor Alpha (RARE), DR5 submotif (AID 2282934); conditions: HepG2 Attagene cis-factorial RARE DR5 reporter, mRNA; actives raise or lower the signal;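 as to AC50: reporter responds to endogenous RAR alpha beta and gamma in HepG2 not RARA alone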
# In short: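 HepG2 cells transiently transfected with multiplexed reporter units under cis (DR5 RARE) promoters, so endogenous transcription factor activity is measured. After 24 h compound exposure, reporter mRNA is quantified by RT-PCR with fluorescent labelling and capillary electrophoresis; bidirectional fitting versus DMSO.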
# [11] = target: Transcription factor E2F1 (Homo sapiens) (UniProt Q01094); experiment: ATG_E2F_CIS: Attagene CIS-FACTORIAL HepG2 Assay for human E2F Transcription Factor 1 (AID 2282935); conditions: HepG2 Attagene cis-reporter, E2F reporter RNA transcripts; actives raise or lower the signal
# In short: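 Multiplexed cis-reporter assay: HepG2, transient transfection, 24 h dosing, mRNA quantitation by labeled RT-PCR and CE.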
# [12] = ATG_E_Box_CIS: Attagene CIS-FACTORIAL HepG2 Assay for human Enhancer Box (E-box) (AID 2282936); conditions: HepG2 E-box cis-reporter transcription, actives raise or lower the signal
# In short: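 Multiplexed CIS reporter system in transiently transfected HepG2 cells measures native transcription factor activity. Reporter RNA after 24 h exposure is profiled by RT-PCR-capillary electrophoresis.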
# [13] = ATG_M_61_CIS: Attagene CIS-FACTORIAL HepG2 Assay for M61 Transcription Factor (Internal Marker) (AID 2282937); conditions: HepG2 Attagene CIS-FACTORIAL M61 internal marker reporter; actives raise or lower the signal
# In short: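 This endpoint serves as an internal background control within a multiplexed HepG2 cis-reporter panel. Cells are exposed for 24 h; reporter mRNA is amplified, fluorescently labelled and sized by capillary electrophoresis, with DMSO as negative control.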
# [14] = ATG_EGR_CIS: Attagene CIS-FACTORIAL HepG2 Assay for human Early Growth Response 1 (EGR1) (AID 2282938); conditions: HepG2 Attagene CIS-FACTORIAL EGR reporter mRNA; actives raise or lower the signal
# In short: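 HepG2, transient MRTU transfection (cis promoters), 24 h compound. RNA → RT (oligo-dT) → PCR → 6-FAM labelling → HpaI cut → CE fluorescence. Bidirectional fit, DMSO baseline.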
# [15] = ATG_ERE_CIS: Attagene CIS-FACTORIAL HepG2 Assay for Estrogen Response Element (ERE) (AID 2282940); conditions: HepG2 ERE cis-reporter, Attagene RNA transcript; actives raise or lower the signal
# In short: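 Cells used were human hepatoma HepG2, transfected with multiple reporter transcription units under cis-regulatory promoters. Reporter mRNA, read 24 h post-dosing via fluorescent RT-PCR products on capillary electrophoresis, was fitted bidirectionally relative to DMSO.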
# [16] = ATG_Ets_CIS: Attagene CIS-FACTORIAL HepG2 Assay for human Erythroblast Transformation Specific (ETS) (AID 2282941); conditions: HepG2 ETS cis-reporter transcription, actives raise or lower the signal
# In short: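 After transient cis-reporter transfection, HepG2 cells receive test chemical for 24 h. Reporter mRNA levels, measured by RT-PCR and capillary electrophoresis fluorescence, are analysed bidirectionally relative to the DMSO baseline.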
# [17] = target: Hepatocyte nuclear factor 3-beta (Homo sapiens) (UniProt Q9Y261); experiment: ATG_FoxA2_CIS: Attagene CIS-FACTORIAL HepG2 Assay for human Forkhead box A2 (FOXA2) (AID 2282942); conditions: HepG2 cis-reporter transcription factor activity, 24 h; actives raise or lower the signal
# In short: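 Cells: HepG2, transient multiplex reporter transfection. Exposure 24 h. Detection: reporter-specific RT-PCR, fluorescent labelling, restriction digest, capillary electrophoresis. Analysis: bidirectional curve fit, DMSO as negative control.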
# [18] = ATG_FoxO_CIS: Attagene CIS-FACTORIAL HepG2 Assay for human Forkhead box O (FoxO) (AID 2282943); conditions: HepG2 Attagene cis-reporter, FoxO element, mRNA; actives raise or lower the signal
# In short: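 HepG2 cells transiently transfected with cis-promoter-driven multiple reporter transcription units; 24 h after chemical dosing, reporter mRNA quantified by RT-PCR, fluorescent primer extension, HpaI digestion and capillary electrophoresis. Bidirectional fitting versus DMSO baseline.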
# [19] = ATG_GATA_CIS: Attagene CIS-FACTORIAL HepG2 Assay for human GATA Binding Protein (AID 2282944); conditions: HepG2 GATA cis-element reporter, Attagene multiplex mRNA; actives raise or lower the signal
# In short: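 Endogenous transcription factor activity was captured through cis-promoter-driven reporters in transfected HepG2 cells. After 24 h exposure, reporter transcripts were quantified by RT-PCR with fluorescent capillary electrophoresis, and responses fitted both directions against DMSO.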
# [20] = ATG_M_19_CIS: Attagene CIS-FACTORIAL HepG2 Assay for M19 Transcription Factor (Internal Marker) (AID 2282939); conditions: HepG2 Attagene CIS-FACTORIAL M19 internal marker reporter; actives raise or lower the signal
# In short: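 Background-control endpoint from a multiplexed HepG2 reporter panel. Cells carrying cis-regulated reporter constructs are treated 24 h, then reporter transcripts are amplified, fluorescently labelled and sized by capillary electrophoresis. DMSO defines baseline.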
# Retinoic acid receptor alpha (Homo sapiens), sequence (P10276 whole entry, looked up): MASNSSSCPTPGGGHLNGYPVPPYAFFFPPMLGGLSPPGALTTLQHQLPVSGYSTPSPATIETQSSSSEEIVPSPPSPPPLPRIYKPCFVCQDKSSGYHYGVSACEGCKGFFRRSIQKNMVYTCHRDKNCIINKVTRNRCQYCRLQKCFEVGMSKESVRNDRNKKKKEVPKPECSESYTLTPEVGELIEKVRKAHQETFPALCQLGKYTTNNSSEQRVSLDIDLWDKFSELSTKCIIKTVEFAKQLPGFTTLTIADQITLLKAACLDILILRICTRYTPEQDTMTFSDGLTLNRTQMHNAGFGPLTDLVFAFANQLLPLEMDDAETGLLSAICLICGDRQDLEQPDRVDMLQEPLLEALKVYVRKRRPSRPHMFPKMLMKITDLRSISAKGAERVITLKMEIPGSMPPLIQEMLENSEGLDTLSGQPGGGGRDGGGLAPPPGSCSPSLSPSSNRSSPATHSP
# Aryl hydrocarbon receptor (Homo sapiens), sequence (P35869 whole entry, looked up): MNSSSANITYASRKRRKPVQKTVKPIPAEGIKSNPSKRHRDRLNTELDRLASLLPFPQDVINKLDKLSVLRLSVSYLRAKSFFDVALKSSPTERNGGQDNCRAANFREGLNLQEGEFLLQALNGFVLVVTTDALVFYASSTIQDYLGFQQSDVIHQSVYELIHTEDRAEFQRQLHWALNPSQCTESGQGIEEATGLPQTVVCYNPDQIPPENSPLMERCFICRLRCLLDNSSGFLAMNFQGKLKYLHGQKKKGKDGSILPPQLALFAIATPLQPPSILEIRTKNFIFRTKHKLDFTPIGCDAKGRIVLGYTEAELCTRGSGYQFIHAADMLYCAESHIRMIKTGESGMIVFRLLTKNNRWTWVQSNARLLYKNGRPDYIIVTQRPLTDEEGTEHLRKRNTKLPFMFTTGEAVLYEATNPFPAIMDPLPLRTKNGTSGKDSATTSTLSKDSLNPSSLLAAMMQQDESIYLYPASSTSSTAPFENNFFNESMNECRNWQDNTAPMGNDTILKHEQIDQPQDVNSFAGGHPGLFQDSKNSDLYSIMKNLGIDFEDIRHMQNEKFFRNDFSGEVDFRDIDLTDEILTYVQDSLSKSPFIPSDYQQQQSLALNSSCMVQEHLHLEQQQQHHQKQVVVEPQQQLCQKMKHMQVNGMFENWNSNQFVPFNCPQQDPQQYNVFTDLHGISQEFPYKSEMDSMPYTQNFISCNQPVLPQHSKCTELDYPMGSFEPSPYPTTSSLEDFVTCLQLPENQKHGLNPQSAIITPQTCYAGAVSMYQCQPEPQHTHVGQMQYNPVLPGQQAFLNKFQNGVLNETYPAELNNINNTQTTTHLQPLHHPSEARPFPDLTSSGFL
# CCAAT/enhancer-binding protein beta (Homo sapiens), sequence (P17676 whole entry, looked up): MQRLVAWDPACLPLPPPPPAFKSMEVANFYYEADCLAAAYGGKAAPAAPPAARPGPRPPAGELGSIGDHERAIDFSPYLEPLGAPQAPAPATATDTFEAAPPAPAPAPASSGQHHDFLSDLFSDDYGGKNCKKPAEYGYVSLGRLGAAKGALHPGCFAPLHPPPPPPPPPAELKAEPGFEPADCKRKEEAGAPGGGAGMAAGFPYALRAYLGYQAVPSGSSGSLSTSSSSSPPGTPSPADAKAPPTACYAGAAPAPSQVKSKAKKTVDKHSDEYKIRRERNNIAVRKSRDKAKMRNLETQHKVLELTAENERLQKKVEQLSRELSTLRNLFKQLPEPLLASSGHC
# Transcription factor E2F1 (Homo sapiens), sequence (Q01094 whole entry, looked up): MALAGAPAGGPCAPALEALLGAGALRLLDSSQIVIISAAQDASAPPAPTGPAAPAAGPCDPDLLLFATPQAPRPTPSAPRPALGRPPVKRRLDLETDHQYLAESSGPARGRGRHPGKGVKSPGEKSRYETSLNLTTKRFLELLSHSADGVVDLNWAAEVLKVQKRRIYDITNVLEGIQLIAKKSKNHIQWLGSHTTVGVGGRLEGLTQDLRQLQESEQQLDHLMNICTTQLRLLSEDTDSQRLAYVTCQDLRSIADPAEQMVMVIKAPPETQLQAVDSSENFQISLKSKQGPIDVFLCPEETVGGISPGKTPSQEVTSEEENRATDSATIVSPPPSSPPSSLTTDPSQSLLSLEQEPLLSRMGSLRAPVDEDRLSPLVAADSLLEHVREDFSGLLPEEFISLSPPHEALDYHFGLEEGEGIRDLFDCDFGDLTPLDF
# Hepatocyte nuclear factor 3-beta (Homo sapiens), sequence (Q9Y261 whole entry, looked up): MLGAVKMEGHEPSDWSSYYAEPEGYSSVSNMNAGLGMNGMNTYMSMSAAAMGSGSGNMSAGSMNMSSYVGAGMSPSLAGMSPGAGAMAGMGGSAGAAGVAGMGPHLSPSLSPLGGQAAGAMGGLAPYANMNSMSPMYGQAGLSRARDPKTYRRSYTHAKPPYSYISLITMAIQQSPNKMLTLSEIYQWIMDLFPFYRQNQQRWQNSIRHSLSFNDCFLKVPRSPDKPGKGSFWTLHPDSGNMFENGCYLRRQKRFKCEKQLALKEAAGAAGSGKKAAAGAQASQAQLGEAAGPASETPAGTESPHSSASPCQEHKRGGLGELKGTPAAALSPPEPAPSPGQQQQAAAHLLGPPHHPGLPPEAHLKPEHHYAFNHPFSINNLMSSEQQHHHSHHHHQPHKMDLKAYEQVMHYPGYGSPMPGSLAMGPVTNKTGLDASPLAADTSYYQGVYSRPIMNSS
smiles,measurement,setting,value
COC(=O)c1ccccc1C,outcome,[1],inactive
same,outcome,[2],inactive
same,outcome,[3],inactive
same,outcome,[4],inactive
same,outcome,[5],inactive
same,outcome,[6],inactive
same,outcome,[7],inactive
same,outcome,[8],inactive
same,outcome,[9],inactive
same,outcome,[10],inactive
same,outcome,[11],inactive
same,outcome,[12],inactive
same,outcome,[13],inactive
same,outcome,[14],inactive
same,outcome,[15],inactive
same,outcome,[16],inactive
same,outcome,[17],inactive
same,outcome,[18],inactive
same,outcome,[19],inactive
O=C(O)CCCC(=O)O,outcome,[1],inactive
same,outcome,[2],inactive
same,outcome,[3],inactive
same,outcome,[4],inactive
same,outcome,[5],inactive
same,outcome,[6],inactive
same,outcome,[7],inactive
same,outcome,[8],inactive
same,outcome,[9],inactive
same,outcome,[10],inactive
same,outcome,[11],inactive
same,outcome,[12],inactive
same,outcome,[13],inactive
same,outcome,[14],inactive
same,outcome,[20],inactive
same,outcome,[15],inactive
same,outcome,[17],inactive
same,outcome,[18],inactive
same,outcome,[19],inactive
CC(C)=CCCC(C)=CC#N,outcome,[1],inactive
same,outcome,[2],inactive
same,outcome,[3],inactive
same,outcome,[4],inactive
same,outcome,[5],inactive
same,outcome,[6],inactive
same,outcome,[7],inactive
same,outcome,[8],inactive
same,outcome,[9],inactive
same,outcome,[10],inactive
same,outcome,[11],inactive
same,outcome,[12],inactive
same,outcome,[13],inactive
same,outcome,[14],inactive
same,outcome,[20],inactive
same,outcome,[16],inactive
same,outcome,[18],inactive
same,outcome,[19],inactive
c1ccc2sc(SSN3CCOCC3)nc2c1,outcome,[1],inactive
same,AC50,[2],146 µM (active)
same,outcome,[3],inactive
same,AC50,[4],64 µM (active)
same,AC50,[5],100 µM (active)
same,AC50,[6],3.45 µM (active)
same,AC50,[7],43.2 µM (active)
same,AC50,[8],64.8 µM (active)
same,outcome,[9],inactive
same,AC50,[10],170 µM (active)
same,outcome,[11],inactive
same,outcome,[12],inactive
same,outcome,[13],inactive
same,AC50,[14],100 µM (active)
same,outcome,[20],inactive
same,outcome,[15],inactive
same,AC50,[18],158 µM (active)
same,outcome,[19],inactive
CCOC(=O)C1=NN(c2ccc(Cl)cc2Cl)C(C)(C(=O)OCC)C1 (stereo unspecified),outcome,[1],inactive
same,outcome,[2],inactive
same,outcome,[3],inactive
same,outcome,[4],inactive
same,outcome,[5],inactive
same,outcome,[6],inactive
same,AC50,[7],164 µM (active)
same,outcome,[8],inactive
same,outcome,[9],inactive
same,outcome,[10],inactive
same,outcome,[11],inactive
same,outcome,[12],inactive
same,outcome,[13],inactive
same,outcome,[14],inactive
same,outcome,[20],inactive
same,outcome,[15],inactive
same,outcome,[16],inactive
same,outcome,[18],inactive
same,outcome,[19],inactive
O=S(=O)(O)c1ccc(N=Nc2c(O)ccc3ccccc23)cc1,outcome,[1],inactive
same,outcome,[2],inactive
same,outcome,[3],inactive
same,outcome,[4],inactive
same,outcome,[5],inactive
same,AC50,[6],1.3 µM (active)
same,outcome,[7],inactive
same,outcome,[8],inactive
same,outcome,[9],inactive
same,outcome,[10],inactive
same,outcome,[11],inactive
same,outcome,[12],inactive
same,outcome,[13],inactive
same,outcome,[14],inactive
same,outcome,[20],inactive
same,outcome,[16],inactive
same,AC50,[17],7.83 µM (active)
same,outcome,[18],inactive
same,outcome,[19],inactive
Nc1cccc(N)n1,outcome,[1],inactive
same,outcome,[2],inactive
same,outcome,[3],inactive
same,outcome,[4],inactive
same,outcome,[5],inactive
same,AC50,[6],52.3 µM (active)
same,outcome,[7],inactive
same,outcome,[8],inactive
same,outcome,[9],inactive
same,outcome,[10],inactive
same,outcome,[11],inactive
same,outcome,[12],inactive
same,outcome,[13],inactive
same,outcome,[14],inactive
same,outcome,[20],inactive
same,outcome,[16],inactive
same,outcome,[17],inactive
same,outcome,[18],inactive
same,outcome,[19],inactive
